Source: PubChem BioAssay
CHO-K1 Ca ag = M1 agonist counterscreen hit in parental CHO-K1 cells; Fluo-8 calcium fluorescence; scaled to maximal ATP response, vehicle zero; activation, % at 3 µM; 360,000 compounds, 0.48% hits; AID 602248; in the data active = activation above about 15%;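 also: untransfected CHO-K1 host cells lacking M1 receptor as counterscreen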
CHO-K1 Ca antag = counter-screen for M1 antagonists: effect in parental CHO-K1 cells; ATP-induced calcium, Fluo-8 fluorescence; inhibition, % at 3 µM; 360,000 compounds, 0.6% hits; AID 602250;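 active = inhibition above a per-plate cutoff, the plate's mean sample inhibition plus 3 SD, cut at about 24% in these data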;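 also: 0% = DMSO plus EC80 ATP and 100% = DMSO alone without ATP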
M1 ag = human M1 muscarinic receptor agonism; P11229; CHO-K1 hM1, Fluo-8 calcium fluorescence, agonist mode; 0% DMSO, 100% acetylcholine EC100; activation, % at 3 µM; 360,000 compounds, 0.33% hits; AID 588814;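 active = activation above the run's mean compound activation plus 3 SD, cut at about 16% in these data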;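 also: peak over basal fluorescence ratio within a 140 s kinetic read after compound addition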
Target sequence (P11229 whole entry, looked up): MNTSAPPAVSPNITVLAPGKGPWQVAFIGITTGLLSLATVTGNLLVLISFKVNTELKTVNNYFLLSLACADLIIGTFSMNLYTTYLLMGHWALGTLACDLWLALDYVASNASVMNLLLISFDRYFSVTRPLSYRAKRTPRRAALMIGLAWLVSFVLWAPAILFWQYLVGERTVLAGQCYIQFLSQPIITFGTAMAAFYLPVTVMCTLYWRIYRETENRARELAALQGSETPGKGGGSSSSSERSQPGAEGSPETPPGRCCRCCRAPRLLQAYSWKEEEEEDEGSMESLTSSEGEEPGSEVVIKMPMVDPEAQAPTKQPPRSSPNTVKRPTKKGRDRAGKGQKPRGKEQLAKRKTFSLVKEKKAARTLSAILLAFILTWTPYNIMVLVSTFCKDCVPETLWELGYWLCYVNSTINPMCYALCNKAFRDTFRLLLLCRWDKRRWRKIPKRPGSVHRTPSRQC
M1 PAM = positive allosteric modulators of human M1 muscarinic receptor. CHO-K1 hM1, Fluo-8 calcium fluorescence, ACh EC20; 0% = ACh EC20, 100% = maximal ACh. activation, % at 3 µM. 360,000 compounds, 0.088% hits; in the data active = activation above about 19%, passing the limit was not always enough
CHO-K1 Ca PAM = counter-screen for M1 PAMs: effect in parental CHO-K1 cells; 360,000 compounds, 0.02% hits; ATP EC20, Fluo-8 calcium fluorescence; 0% at ATP EC20, 100% at ATP max; activation, % at 3 µM;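 active = activation above the run cutoff, the mean activation of all test compounds plus 3 SD, cut at about 40% in these data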;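 also: peak over basal fluorescence ratio in a 140 s read after ATP addition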
M1 antag = antagonists of human M1 muscarinic receptor | AID 588852 | inhibition, % at 3 µM | 360,000 compounds, 1.3% hits | CHO-K1 hM1, Fluo-8 calcium fluorescence, ACh EC80 antagonist;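 active = percent inhibition above its own plate's cutoff, namely the mean of that plate's compound wells plus 3 SD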;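 also: peak over basal fluorescence ratio during 140 s after agonist addition; 0% = ACh EC80 plus DMSO and 100% = DMSO alone without agonist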
The depositor's hits bear a star; . = not tested or not shown. Hits are enriched below; roughly 2.3% of the tested compounds scored in any of these assays.

SMILES	CHO-K1 Ca ag	CHO-K1 Ca antag	M1 ag	M1 PAM	CHO-K1 Ca PAM	M1 antag
Cc1ccc(S(=O)(=O)N2C(=O)CCC2C(=O)O/N=C(\N)c2ccccc2)cc1 (stereo not given)	1	-5	18*	19	10	-9
CSc1nc(N)n2nc(-c3ccc(Cl)cc3)cc2n1	0	-40	-4	5	5	-12
O=C1COc2ccc(C(=O)CSc3nnc(Cc4ccccc4)o3)cc2N1	2	-3	-1	1	8	-5
CCN1CCN(c2cc(C(C)(C)C)nc3c(-c4ccccc4)c(C)nn23)CC1	18*	-9	-5	-2	12	7
Cc1ccc(CCNC(=O)C2CCN(S(=O)(=O)c3c(C)nn(C)c3C)CC2)cc1	1	-19	-5	9	18	-10
CCCN1CCC(=O)N([C@H](CSc2ccccc2)c2ccccc2)CC1	1	-13	-14	-20	17	15
CCn1c(C)c(C(C)=O)c(N2CCN(c3ccccn3)CC2)nc1=S	0	-32	-14	-33	-7	64*
CC1CCN(CC(C)OC(=O)c2ccc3c(c2)OCCO3)CC1 (stereo not given)	0	-1	-14	-32	12	67*
Cc1nn(CCO)c2nc(-c3cccs3)cc(C(F)(F)F)c12	0	24*	1	8	-12	-4
CCc1ccccc1NC(=O)c1ccc(CN2CCC(Cc3ccccc3)CC2)cc1	2	-12	-4	-20	23	38*
Cc1ccc(NC(=O)CSc2ccc3c(c2)OCCO3)nc1	1	-7	-6	11	14	-12
CN(C)CCN(Cc1ccccc1)c1ccnc(N(C)C)c1C#N	0	-10	-5	0	6	1
O=C(O)c1ccc(NC(=O)C2(c3ccccc3)CCCC2)cc1	0	-8	-1	1	10	5
CC1(c2ccc(Cl)cc2)NC(=O)N(CC(=O)Nc2cccnc2Cl)C1=O (stereo not given)	17*	-8	22*	6	14	-10
Cc1nc(/C(=N/O)C(N)=O)cs1	0	-14	-3	6	7	-24
Cc1ccsc1C(=O)OCC(=O)NC1CCCC(C)C1C (stereo not given)	0	-16	-8	7	16	-11
O=C(COC(=O)C1=NN(c2ccccc2)C(=O)CC1)Nc1nc(-c2ccc(F)cc2)cs1	1	-5	-2	-8	-7	-6
CC1CCN(CCC(=O)Nc2ccc(F)c(F)c2)CC1	1	-11	-5	-2	22	8
O=C1NC[C@@H](CCCCN2C[C@H](Cc3ccc(O)cc3)N(CC3CCCCC3)C(=O)C2=O)N(CCC2CCCCC2)C1=O	63*	-9	.	.	8	.
Cc1cccc(CS(=O)(=O)Cc2ccc(C(=O)NCc3ccccc3)o2)c1	6	-13	0	6	11	-13
Cc1c(CCOC(=O)c2ccccc2)sc[n+]1CC(=O)c1ccc(Br)cc1	1	-6	-11	-32	-9	77*
CCOC(=O)C1CCCN(C(=S)Nc2cc(C)cc(C)c2)C1 (stereo not given)	0	11	63*	-14	-4	68*
O=C1NC(Cc2ccccc2)c2nc3ccc(F)cc3c(=O)n2-c2cc3ccccc3cc21 (stereo not given)	4	1	-3	-6	13	17
Cc1cc(C(=O)CCC(=O)N(C)CC2COc3ccccc3O2)c(C)s1 (stereo not given)	0	2	-4	6	-6	-12
CCOC(=O)CN1C(=O)Nc2ccc(Br)cc2C1c1ccccc1 (stereo not given)	0	2	-6	-22	-4	50*
SMILES	CHO-K1 Ca ag	CHO-K1 Ca antag	M1 ag	M1 PAM	CHO-K1 Ca PAM	M1 antag
CC1(C)N=C(N)N=C(N)N1c1cc(Cl)ccc1Cl	0	0	-9	3	21	-1
CC(C)(C)NC(=O)C1c2ccccc2OCC(=O)N1Cc1ccccc1 (stereo not given)	0	0	.	.	-10	.
CCOC(=O)C1CCN(C(=O)COc2ccc(S(=O)(=O)N3CCOCC3)cc2)CC1	1	-2	-2	7	-3	-9
CCOC(=O)c1nncc(-c2ccccc2)n1	0	-12	-2	6	12	5
N#CCCn1nc2c(c1N)CCC2	0	-21	1	6	16	-16
CCCCN1CC(=O)N2[C@H](c3ccc(Cl)cc3)[C@@H]3C(=O)N(CC)C(=O)[C@@H]3[C@]2(Cc2ccccc2)C1=O	1	-12	-4	6	14	-1
Cc1ccc(S(=O)(=O)Cc2ccc(C(=O)N3CCN(c4cc(C)ccc4C)CC3)o2)cc1	0	-3	-1	8	9	-9
Clc1cccc(COn2c(-c3ccc(Cl)cc3Cl)nc3ncccc32)c1	1	-5	-5	-8	23	2
CCN(c1ccccc1)S(=O)(=O)c1cc(C(=O)NCC(c2ccc(OC)cc2)N(C)C)ccc1C (stereo not given)	2	-16	36*	-10	15	55*
Cc1c(C(C)NC(=O)c2cc(COc3cccc4cnccc34)on2)cnn1C (stereo not given)	16*	5	1	-8	-12	7
CC1(C)Oc2ccc3ccc(=O)oc3c2/C(=C/Nc2ccc(O)cc2)C1=O	3	-2	-11	-9	13	9
COc1ccc(C(=O)OCC(=O)NCCc2ccc(F)cc2)cc1S(=O)(=O)N1CCOCC1	0	-11	-6	-7	-6	33*
CN(Cc1ccccc1)S(=O)(=O)c1ccc(Cl)c(C(=O)N2CCOCC2)c1	1	-5	0	1	7	-7
CC[C@H](C)[C@H]1CNC(=S)N1CC1CCN(CCC(C)(C)C)CC1	0	-11	-8	4	2	-4
COc1ccc(CN(C)S(=O)(=O)c2nnc(NC(=O)c3cccc(F)c3)s2)cc1	2	24*	2	2	-12	-5
COC(=O)C1=C(C)NC(C)=C(C(=O)OC)C1c1ccc(NC(C)=O)cc1	0	-15	32*	-5	12	-12
Cc1cccc(N2CC(O)(c3cccs3)[N+]3=C2CCCC3)c1C (stereo not given)	6	8	-5	-17	-1	37*
COc1ccc(-c2csc(NC(=O)C3=NN(c4ccccc4)C(=O)CC3)n2)cc1	9	10	-6	-18	12	24*
COc1cc(NC(=S)NC2CC(C)(C)NC(C)(C)C2)c(OC)cc1Cl	0	7	36*	4	9	2
COc1ccc(CCNc2nc(C)nc3c2oc2ccccc23)cc1OC	13	16	5	-13	-1	30
COc1ccc(/C(C)=N/OCC(=O)Nc2nc3ccccc3s2)cc1OC	19*	2	-3	-9	13	12
